An excerpt weighted towards active compounds, which were near 3% of everything screened.
hERG WT inh: qHTS for Inhibitors of KCHN2 3.1: Wildtype qHTS. Voltage-gated inwardly rectifying potassium channel KCNH2 (Homo sapiens), Q12809. activity change, % at 1.84 µM. U2OS, BacMam KCNH2, thallium flux FluxOr; stronger effect = lower value. actives 0.37% (n = 340,000);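 active = maximum activity change below -70%; inconclusive = maximum activity change between -70% and -50%; inactive = maximum activity change above -50%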; note: % is set by controls: 0 for no effect and ±100 for the full control effect
Target sequence (Q12809 whole entry, looked up): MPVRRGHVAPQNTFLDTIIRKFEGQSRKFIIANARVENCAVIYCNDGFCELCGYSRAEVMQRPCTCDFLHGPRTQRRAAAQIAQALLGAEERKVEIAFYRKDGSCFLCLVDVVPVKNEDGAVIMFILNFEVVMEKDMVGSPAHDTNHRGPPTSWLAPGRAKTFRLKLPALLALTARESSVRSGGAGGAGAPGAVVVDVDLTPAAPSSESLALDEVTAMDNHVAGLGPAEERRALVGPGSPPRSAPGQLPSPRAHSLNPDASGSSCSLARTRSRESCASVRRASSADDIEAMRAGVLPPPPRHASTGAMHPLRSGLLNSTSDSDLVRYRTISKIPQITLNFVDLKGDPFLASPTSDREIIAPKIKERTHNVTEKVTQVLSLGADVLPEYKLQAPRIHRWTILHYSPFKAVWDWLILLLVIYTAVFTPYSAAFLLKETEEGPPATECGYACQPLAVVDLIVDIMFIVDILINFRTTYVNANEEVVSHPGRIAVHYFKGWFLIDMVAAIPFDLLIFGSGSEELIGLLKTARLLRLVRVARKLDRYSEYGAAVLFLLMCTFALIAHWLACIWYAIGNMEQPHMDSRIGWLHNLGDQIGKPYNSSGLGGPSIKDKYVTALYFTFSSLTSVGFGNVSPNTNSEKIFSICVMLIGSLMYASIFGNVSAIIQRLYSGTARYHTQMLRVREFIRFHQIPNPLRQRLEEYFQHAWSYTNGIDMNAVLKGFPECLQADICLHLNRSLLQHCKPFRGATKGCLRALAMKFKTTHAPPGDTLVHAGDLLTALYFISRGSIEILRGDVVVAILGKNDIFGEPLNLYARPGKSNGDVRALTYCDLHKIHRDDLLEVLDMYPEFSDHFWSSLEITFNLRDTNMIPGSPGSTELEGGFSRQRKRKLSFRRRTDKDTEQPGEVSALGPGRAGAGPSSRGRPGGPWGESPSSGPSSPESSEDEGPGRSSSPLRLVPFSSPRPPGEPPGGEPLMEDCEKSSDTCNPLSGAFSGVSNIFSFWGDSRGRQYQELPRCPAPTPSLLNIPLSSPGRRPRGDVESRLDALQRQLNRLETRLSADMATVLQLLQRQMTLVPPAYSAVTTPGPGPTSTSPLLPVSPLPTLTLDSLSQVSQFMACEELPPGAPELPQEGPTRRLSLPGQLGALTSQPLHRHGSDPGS
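U2OS cells were transduced with wild-type KCNH2 virus (2.03 x 10^8 / mL) for 4 h at room temperature, then cultured overnight at 37 C. Thallium flux was read with FluxOr dye. Rate constants were normalized to DMSO controls.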
KCNH2 3.1 inh: qHTS for Inhibitors of KCHN2 3.1: Mutant qHTS. Potassium voltage-gated channel subfamily H member 2, brain isoform KCNH2 3.1 (human). U2OS KCNH2 3.1, thallium flux FluxOr; stronger effect = lower value. activity change, % (tested at about 1.8 µM). actives 0.95% (n = 340,000);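 active = maximum activity change below -70%; inconclusive = maximum activity change from -70% to -50%; inactive = maximum activity change above -50%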;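 note: thallium influx rate constant from kinetic fluorescence after stimulation buffer; % is set by controls: 0 for no effect and ±100 for the full control effect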
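U2OS cells transduced with KCNH2 3.1 mutant virus (1.77 x 10^8 /mL, 4 h), plated overnight at 37 C, loaded 45 min with FluxOr dye plus Red40 quencher. Thallium flux rate constant from kinetic reads after stimulation buffer, normalised to controls.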
Chronic BCR inh: qHTS Assay to Find Inhibitors of Chronic Active B-Cell Receptor Signaling | ABC-DLBCL IkBa-CBG/CBR reporter, luminescence ratio, 4 h | Potency, µM (highest dose often 46.1 µM), without a hit: at the top dose activity change, negative = inhibition, hits mostly inhibitors | actives 0.05% (n = 340,000); active = well fitted inhibition curve with a large enough effect in the signal ratio, with a control signal flat, not every such curve was filed as active; inconclusive = small, poorly fitted or top-dose-only effect, or effect the other way, or a change in a side signal; the % refers to the signal ratio;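 note: potency is the fitted concentration of half-maximal effect; plate controls were basal doxycycline-induced cells for no effect and cells given 10 µM MG132 for full effect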
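Doxycycline induced both beetle luciferases in TMD8 lymphoma cells; IKK-driven degradation limits the IkappaBalpha-fused green signal, while red luminescence normalises for cell number and nonspecific effects. Compounds tested up to 46 uM, 4 hrs.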
12-LOX inh: Primary qHTS assay for inhibitors of human arachidonate 12S-lipoxygenase (ALOX12): Round 2 | AID 1671190, 2021 | actives 1.1% (n = 580,000) | Polyunsaturated fatty acid lipoxygenase ALOX12 (Homo sapiens), P18054 | Potency, µM (doses to about 108 µM), without a hit: top-dose activity change, negative = inhibition, hits mostly inhibitors | purified 12hLO, xylenol orange hydroperoxide absorbance; active = well fitted inhibition curve with a large enough effect; inconclusive = small, poorly fitted or top-dose-only effect, or another doubt; inactive = no such curve, though single readings can be large or run the other way; note: potency is the fitted concentration of half-maximal effect; % is set by controls: 0 for no effect and ±100 for the full control effect
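Purified human 12hLO (150 nM final) in 25 mM Hepes, 0.01% Triton X-100, pH 7.0 was preincubated 15 min at room temperature with compound. Then 40 uM arachidonic acid was added, 30 min. Hydroperoxide was read by Fe-XO absorbance ratio 573/405 nm.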
LDHA block: qHTS assay for inhibitors of human lactate dehydrogenase | purified LDHA, NADH/diaphorase-resazurin fluorescence; stronger effect = lower value | L-lactate dehydrogenase A chain (Homo sapiens), P00338 | activity change, % (values are at about 110 or 230 µM) | actives 0.15% (n = 480,000); in the data active = activity change below about -30%; inconclusive = mostly about -25% to -30%;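 note: plate controls were DMSO wells for no effect and wells without enzyme for full effect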
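Enzyme activity of human lactate dehydrogenase 5 (2 nM; 0.06 mM NADH, 0.2 mM pyruvate, 5 min, RT) is measured via a resazurin/diaphorase fluorescence readout of residual NADH.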
ClpP mod: qHTS Assay for Activators of ClpP | ATP-dependent Clp protease proteolytic subunit (Bacillus subtilis (strain 168)), P80244 | purified B. subtilis ClpP, FRET peptide cleavage, 20 min | Potency, µM (top dose mostly 57.5 µM), without a hit: at the top dose activity change, negative = active | actives 1.9% (n = 340,000); active = well fitted falling curve with a large enough effect; inconclusive = small, poorly fitted or top-dose-only effect; inactive = no such curve, though single readings can be large or run the other way; note: potency is the fitted concentration of half-maximal effect; the source files actives as falling curves though it sought activators and does not explain the sign; nearly all actives have a fitted effect of over 65% in size
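Buffer: 100 mM Tris/HCl pH8, 100 mM KCl, 0.05% low protease BSA, 2.5% glycerol, 0.01% Tween-20. ClpP 10 microg/mL final; 20 min RT; delta FRET normalized to ADEP and DMSO controls.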
* hit, by the source's call; ? = inconclusive; · = no result shown; [ ] = remark or other dose.

SMILES	hERG WT inh	KCNH2 3.1 inh	Chronic BCR inh	12-LOX inh	LDHA block	ClpP mod
Cc1ccc(-c2c(C(=O)N/N=C/c3ccc(OC(C)C)cc3)nnn2-c2nonc2N)cc1	-15	-18	20%	8%	-6	28µM*
COc1cc(OC)c(OC)cc1CN1CCC(O)CC1	3	-90*	6%	?	-11	2%
CCc1cc(C(=O)N2CCN(C(=O)c3ccco3)CC2)sc1C	-2	-1	-1%	13%	-2	28µM*
CC(=O)Nc1sccc1C#N	·	·	·	?	-3	·
CC1=C(C#N)C(=O)NC(=O)/C1=C\c1ccc(-c2ccc(C)cc2[N+](=O)[O-])o1	2	-3	12%	11µM*	26	·
Cc1c(CCC(=O)NCCCCCC(=O)O)c(=O)oc2c(C)c3oc4c(c3cc12)CCCC4	-5	?	-13%	0%	-1	?
Cc1ccc(-n2cc3c(c2-c2ccccc2)c(=O)n(C)c(=O)n3C)c(C)c1	·	·	·	?	20	·
O=C(NCc1ccccc1Br)c1cnc2sc(N3CCCCCC3)nn2c1=O	·	·	·	?	-8	?
Cc1ccc(Oc2ccc(/C=N/O)cn2)cc1	1	6	-25%	-15%	-4	16µM*
CC(=O)Nc1ccc(-n2cc3c(c2-c2ccc(C)cc2)c(=O)n(C)c(=O)n3C)cc1	·	·	·	-11%	3	20µM*
N=c1ncn(C2OC(CO)C(O)C2O)c2nc(Br)[nH]c12 (stereo not given)	-228*	-168*	·	-12%	-4	0%
CC1CN(C2CCN(S(=O)(=O)c3ccccc3)CC2)CC(C)O1 (stereo not given)	6	22	-1%	?	-32*	-3%
Cc1nc(NC(=O)COc2cccc3ccccc23)sc1C	·	·	·	?	8	·
CCOc1ccc2oc(C(=O)OCC(=O)N3CC(C)OC(C)C3)c(C)c2c1 (stereo not given)	-11	-4	?	-1%	0	4%
COc1ccc(-c2ocnc2C(=O)Nc2ccccc2N2CCCCC2)cc1	-23	?	5%	0%	-1	32µM*
Cc1ccc(S(=O)(=O)NC[C@H]2O[C@@H](CO)[C@@H](O)[C@H]2N2CCN(c3cccc(C(F)(F)F)c3)CC2)cc1	·	·	·	16µM*	·	·
CONC(=O)CC(c1ccccc1)c1ccccc1	·	·	·	?	-21	·
O=C1c2cccc3cccc(c23)C(=O)N1c1nncs1	9	24	1%	37%	-6	16µM*
COc1ccc2c(c1)CC/C2=N\OC(=O)c1cc(Cl)ccc1OC	·	·	·	-27%	1	·
C#CCOc1ccc2c(C)cc(=O)oc2c1	-8	4	?	-9%	-2	4%
COc1ccc(CN(C(=O)c2ccco2)c2ccc(CC(=O)NCc3ccc(F)cc3)cc2)cc1	·	·	·	37%	·	·
COc1ccc(Nc2nc(N)c(C(=O)c3ccc(C)cc3C)s2)cc1	·	·	·	?	6	·
COC(=O)c1cc(C)c(C)cc1NC1OC(CO)C(O)C1O (stereo not given)	-10	-10	·	?	-3	3.5µM*
O=C(OCCc1ccccc1)c1ccccc1	·	·	·	-2%[176 µM]	·	·
COCCn1c(-c2ccc(SC)cc2)nc2c1c(=O)[nH]c(=O)n2CC(C)C	1	6	?	-34%	0	·
SMILES	hERG WT inh	KCNH2 3.1 inh	Chronic BCR inh	12-LOX inh	LDHA block	ClpP mod
CCn1c2c(c(=O)[nH]c1=O)C(c1ccc(C)cc1)C1=C(COC1=O)N2 (stereo not given)	·	·	·	?	0	·
OCC1(CCOc2ccccc2)CCN(Cc2cc(Cl)ccc2O)CC1	5	4	-1%	?	5	0%
CCc1ccc(NC(=O)NCCN2CCN(c3ccc(OC)cc3)CC2)cc1	-3	?	0%	0%	0	-3%
O=C(N/N=C/c1cn(-c2cccs2)nc1-c1ccccc1)c1ccccc1Br	-13	-20	?	-12%	-2	22µM*
O=C(NCc1ccccc1F)c1ccc(S(=O)(=O)Nc2cccc(C(F)(F)F)c2)cc1	0	2	?	-24%	-3	-2%
COc1ccc(-c2ccnc3nc(-n4cccc4)nn23)cc1	0	14	?	10%	8	28µM*
COc1ccc2c(CN(C)CCOc3ccc(F)cc3)cc(=O)oc2c1	·	·	·	?	2	·
OC[C@@H]1CN(Cc2cccc3ccccc23)C[C@H](n2cnc3c(NCc4ccco4)ncnc32)O1	·	·	·	35µM*	-4	-6%
CCCC/C(O)=C/c1nc2ccccc2[nH]c1=O	-5	-35	15µM*	0%	-4	-14%
CC(C)C[C@H]1CN([C@@H](CC(C)C)CN2CCCC2CN2C(=S)NC[C@@H]2Cc2ccccc2)C(=S)N1CC1CCCCC1 (stereo not given in full)	·	·	·	?	3	1%
N#Cc1ccccc1OCc1csc(-c2ccccc2)n1	·	·	·	?	-4	·
Cc1ccc(C(=O)/C=C/c2ccc(-c3ccc(Cl)c(Cl)c3)o2)cc1	·	·	·	-81%	5	·
O=C(CC1=CCCCC1)N1CCC(C2CCNC2)CC1 (stereo not given)	·	·	·	40µM*	·	·
CCOc1ccc(CN(C)S(=O)(=O)c2cnn(C)c2)cc1OC	·	·	·	1%	6	·
O=C(NCc1ccccc1)N(Cc1nc2ccccc2c(=O)[nH]1)C1CCCC1	-10	-15	0%	0%	-6	14µM*
O=C(Nc1ccccc1N1CCCCC1)c1ccc([N+](=O)[O-])o1	-3	-5	7%	?	1	-1%
Cc1cc(CN2C(=O)c3ccccc3C2=O)cc(N2CCOCC2)c1	-294*	5	-21%	10%	-4	1%
CCN1C(=O)C(CC(=O)Nc2c(C)cccc2C)Nc2cc(S(=O)(=O)N(C)C)ccc21 (stereo not given)	1	2	1%	15%	0	28µM*
COc1ccc(Cl)cc1NC(=O)CN(C)C(=O)CN1C(=O)NC(C)(c2ccc3ccccc3c2)C1=O (stereo not given)	-7	-89*	·	158%	-3	-5%
Cc1c(OCC(=O)Nc2ccccc2)c(=O)ccn1CCO	·	·	·	-17%	4	·
COC1CCN(CC2CCCCCN2C(=O)c2ccoc2)CC1 (stereo not given)	·	·	·	7%	·	·
O=S(=O)(NCc1ccc2c(c1)OCO2)c1cccc(F)c1	-25	-4	8%	6%	-3	28µM*
CCN(CC)CCN1C(=O)c2ccccc2NC1c1cc(OC)c(OC)c(OC)c1 (stereo not given)	45	-6	?	17%	-8	13µM*
CN(C)C(CNC(=O)c1cc(=O)[nH]c2ccccc12)c1ccccc1 (stereo not given)	·	·	·	18%	2	·
CCC(CC)c1nnc(NC(=O)CC(C)c2ccccc2)s1 (stereo not given)	-5	-72*	5%	0%	-6	·
CC(NC(=O)c1cc(=O)[nH]c2ccccc12)c1ccccc1 (stereo not given)	1	19	0%	-17%	8	·

Screening data deposited in PubChem BioAssay by National Center for Advancing Translational Sciences (NCATS).
